Screening data (PubChem)
Vif-APOBEC3G blk = Vif-A3G binding inhibition; Q9HC16; HeLa A3G-eYFP + Vif (tagged APOBEC3G with the HIV-1 protein that degrades it), YFP fluorescence, overnight; Potency, µM (doses to about 46.1 µM), inactives show at the top dose activity, negative = active, actives largely listed as inhibitors; 410,000 tested, 0.076% active; AID 602310; also: potency is read from the fitted curve at half-maximal effect; % is scaled to controls: 0 for no effect and ±100 for the full control effect; nearly all actives have a fitted effect of over 60% in size
Target sequence (Q9HC16 whole entry, looked up): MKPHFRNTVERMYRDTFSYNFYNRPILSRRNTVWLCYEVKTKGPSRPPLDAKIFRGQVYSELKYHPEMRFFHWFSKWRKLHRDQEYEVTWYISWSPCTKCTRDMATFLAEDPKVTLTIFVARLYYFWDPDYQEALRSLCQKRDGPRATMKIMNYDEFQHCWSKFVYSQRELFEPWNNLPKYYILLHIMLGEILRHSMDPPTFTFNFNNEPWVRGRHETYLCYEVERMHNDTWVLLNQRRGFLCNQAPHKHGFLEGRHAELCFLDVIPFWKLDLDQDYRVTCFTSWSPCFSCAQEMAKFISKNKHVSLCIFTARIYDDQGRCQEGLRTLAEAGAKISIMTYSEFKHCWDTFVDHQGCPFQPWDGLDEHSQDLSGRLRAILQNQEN
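HeLa cells stably expressing Vif and C-terminally eYFP-tagged A3G, seeded overnight at 37 deg C, then exposed to compound by pintool overnight at 37 deg C. Rise in yellow fluorescence (Ex 488/Em 500-530, Acumen) marks blocked Vif-driven A3G degradation.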
TSHR antagonist = blocks TSH signaling through the human TSH receptor | AID 504810 | activity change, negative = inhibition, % at 11.5 µM | P16473 | TSHR-expressing cells, TSH-stimulated cAMP HTRF, 2 h; hits give low values | 330,000 tested, 0.2% active;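 active = activity change below a set negative limit, meaning inhibition stronger than a set level, cut at about -70% in these data; inconclusive = activity change between two set negative limits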; also: % is scaled to controls: 0 for no effect and ±100 for the full control effect
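TSHR-expressing cells, 200/well, pre-treated with compound, then stimulated with EC80 TSH (4nM final) for 2 hours at 37 deg C. cAMP measured by competitive HTRF: anti-cAMP cryptate antibody in lysis buffer plus cAMP-d2, read after 30 minutes at room temperature.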
Vif-A3F inh = Vif-A3F binding inhibition; HeLa A3F-eYFP + Vif (tagged APOBEC3F with the HIV-1 protein that degrades it), YFP fluorescence increase; Potency, µM (series often up to 46.1 µM), for the others: top-dose activity, negative = active; 390,000 tested, 0.2% active; AID 602313; also: potency is read from the fitted curve at half-maximal effect; % of control where 0% means no effect; nearly all actives have a fitted effect of over 65% in size
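HeLa cells stably expressing A3F-eYFP plus Vif, plated and incubated overnight at 37 deg C, then exposed to compounds overnight at 37 deg C. Blocked degradation read as raised yellow fluorescence (Ex 488/Em 500-530).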
PLK1 PBD block = PLK1 (human) polo-box domain binding inhibition; Plk1 PBD binding of FITC phosphopeptide, fluorescence polarization; Potency, µM, without a hit: max response, negative = inhibition, most hits filed as inhibitors; 360,000 tested, 2.8% active; AID 720504; also: potency is read from the fitted curve at half-maximal effect; series mostly up to about 57 µM; % is scaled to controls: 0 for no effect and ±100 for the full control effect; nearly all actives have a fitted effect of over 65% in size
VDR inhibitor = vitamin D3 receptor (human) inhibition. Potency, µM, for inactives: max response, negative = inhibition, hits mostly inhibitors. P11473. VDR-SRC2-3 peptide fluorescence polarization, 2 h. 400,000 tested, 0.93% active. AID 504847; also: potency is read from the fitted curve at half-maximal effect; % is scaled to controls: 0 for no effect and ±100 for the full control effect
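Measured by FP: displacement of SRC2-3 coactivator peptide from VDR by library compounds, following a two-hour ambient incubation.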
Active calls of the source: *; u = inconclusive; x = no result shown; ! = repeats disagree. Shown are actives, neighbours in structure and some others; about 3.1% of the full set was active somewhere. Unless noted, calls follow the shape of the dose curve; as a rule, active = well fitted curve in the direction sought with a large enough effect; inconclusive = small, poorly fitted or top-dose-only effect, or another doubt; inactive = no such curve, though single readings can be large; an effect the other way counts as inactive or inconclusive.

SMILES	Vif-APOBEC3G blk	TSHR antagonist	Vif-A3F inh	PLK1 PBD block	VDR inhibitor
COc1ccc2c(c1)NP(=S)(Oc1ccccc1)N2 (configuration not stated)	1%	-1	-3%	15µM*	u
CC1(C)C(=O)[C@@H]2OC2[C@@]2(C)C1CC(O)[C@]1(C)C2CC[C@@]2(C)C(c3ccoc3)OC(=O)C3OC312 (some centres not stated)	x	x	x	x	2%
CCOC(=O)C(SP(=S)(OC)OC)c1ccccc1 (configuration not stated)	x	x	x	x	3.5µM*
O=C1C=C2C(=CCOC2O)O1 (configuration not stated)	x	x	x	x	13µM*
O=C1NC(=O)N(Cc2cccs2)C(=O)/C1=C/c1ccc(N2CCOCC2)cc1	-6%	13	-23%	3µM*	u
C=CCn1cc(C=C2C(=O)N(C)C(=O)N(C)C2=O)c2ccccc21	-14%	-1	2%	-6%	13%
CN1CCN(c2ncc3ncc(=O)n(C)c3n2)CC1	x	x	x	x	8%
N#Cc1ccc(CN2CC[C@@]3(CCCNC3)C2)cc1	x	x	x	x	-5%
Cc1cc(C(=O)CS(=O)c2ccc(F)cc2)cc(C)c1OC(=O)N(C)C (configuration not stated)	1%	1	-18%	12µM*	-27%
CC(Cc1cccc(C(F)(F)F)c1)NCCCc1ccccc1 (configuration not stated)	x	x	x	x	-5%
CCOC(=O)[C@]12Cc3cc(OC)ccc3[C@H]1N(C1CCCCC1)C(=O)c1ccccc12	x	x	x	3µM*	x
O=[N+]([O-])NC1=NCCN1Cc1ccc(Cl)nc1	2%	4	2%	27µM*	u
O=c1cc(C(F)(F)F)c2cc3c4c(c2o1)CCCN4CCC3	1%	12	u	1.2µM*	-11%
N[C@@H](Cn1cc(I)c(=O)[nH]c1=O)C(=O)O	x	x	x	x	-4%
CC(=O)OC1C(=O)[C@]2(C)C(O)CC3OC[C@]3(OC(C)=O)C2[C@@H](OC(=O)c2ccccc2)[C@]2(O)CC(O)C(C)=C1C2(C)C (some centres not stated)	x	x	x	x	13%
O=C(CN1CCOCC1)c1ccc2ccccc2c1	1%	x	x	x	x
CCOC(=O)[C@]12Cc3cc(C)ccc3[C@H]1N(C)C(=O)c1cc(OC)ccc12	x	x	x	6.7µM*	x
Cc1nccc2c1[nH]c1ccccc12	4%	-5	-4%	1%	0%
C[C@@H](COc1ccccc1)N(CCCl)Cc1ccccc1	x	x	x	x	25µM*
Cc1cccc(-n2c(O)c(/C=C/C=Nc3ccccc3)c(=O)[nH]c2=O)c1	5%	14	10µM*	51%	9%
CCOc1ccc(N2C(=O)/C(=C\c3cccs3)C(=O)NC2=S)cc1	u	4	2%	2.7µM*	6%
Cc1ccccc1N1C(=O)/C(=C/c2ccco2)C(=O)NC1=S	x	1	x	x	x
C[C@@H]1Cc2c(Cl)cc(C(=O)N[C@H](Cc3ccccc3)C(=O)O)c(O)c2C(=O)O1	x	x	x	x	-7%
CCC[C@@H]1CC2=CC(=O)CC[C@]2(C)[C@@H]2CC[C@@]3(C)[C@H](CC[C@]3(O)CCC(=O)O)[C@H]12	x	x	x	x	-29%
N[C@]1(C(=O)O)CC[C@@H](C(=O)O)C1 (racemic)	x	x	x	x	1%
SMILES	Vif-APOBEC3G blk	TSHR antagonist	Vif-A3F inh	PLK1 PBD block	VDR inhibitor
CCOC(=O)[C@]12Cc3cc(Cl)ccc3[C@H]1N(C)C(=O)c1ccccc12	x	x	x	-28%	x
CC(C)CCCn1c(O)c(/C=C2/C=CC=N2)c(=O)[nH]c1=O	u	-12	25µM*	-18%	13%
CNCC(N)C(=O)O (configuration not stated)	x	x	x	x	-13%
CCOc1ccc(C(C)=O)cc1Cc1c(O)[nH]c(=S)[nH]c1=O	2%	37	-5%	30µM*	u
O=[N+]([O-])c1cccc(C2N3CCCN23)c1 (configuration not stated)	0%	-6	-19%	-5%	1%
COC(=O)[C@@H]1[C@@H]2C[C@H]3c4[nH]c5cc(OC)ccc5c4CCN3C[C@@H]2C[C@H](OC(=O)/C=C\c2cc(OC)c(OC)c(OC)c2)[C@H]1OC	x	x	x	x	5%
CCOC(=O)N(c1ccccc1)P1(=S)OCCO1	0%	2	-7%	12µM*	79µM*
COP(=S)(OC)Oc1ccc(Sc2ccc(OP(=S)(OC)OC)cc2)cc1	-1%	x	4%	u	50µM*
N#C/C(N)=C(/N)C#N	2%	13	2%	-1%	8%
COC[C@H]([C@@H](O)[C@@H](O)C(=O)NCC[C@@H](C)c1nc(/C=C/C[C@H]2OC3(C[C@H](O)[C@H]2C)OC([C@@H](C[C@@H](O)[C@@H](C)[C@@H](O)[C@@H](C)/C=C(C)/C(C)=C/C=C/C(C)=C\C#N)OC)[C@@H](OP(=O)(O)O)C3(C)C)co1)N(C)C (some centres not stated)	x	x	x	x	2%
C=C1C(O)[C@@H]2O[C@]3(CC[C@H](/C=C/C(C)[C@@H]4CC(C)=CC5(O[C@H](C[C@@](C)(O)C(=O)O)CCC5O)O4)O3)CC[C@H]2O[C@@H]1C(O)CC(C)[C@H]1OC2(CCCCO2)CCC1C (some centres not stated)	-6%	-78*	2%	-17%	0%
NCCCP(=O)(O)CC1CCCCC1	x	x	x	x	5%
OC[C@@H]1[C@@H](O)[C@H](O)[C@H]2[C@@H](O)CCN21	x	x	x	x	-2%
O=c1[nH]c(=O)n(Cc2ccccc2)c(O)c1/C=C1\C=Nc2ccccc21	0%	14	u	u	-10%
CC(CN)CC(=O)O (configuration not stated)	x	x	x	x	2%
CCCCn1c(O)c(C(=O)/C=C/c2c[nH]c3ccccc23)c(=O)[nH]c1=O	3.2µM*	32	-339%	52%	64%
CC12C=CC(=O)C=C1CCC1C2=CCC2(C)C1CC[C@@H]2C(=O)CN1CCN(c2cc(N3CCCC3)nc(N3CCCC3)n2)CC1 (some centres not stated)	x	x	x	x	3.2µM*
[S]=[Sb][S][Sb]=[S]	x	x	x	x	12%
Fc1ccccc1CNC1CN2CCC1CC2 (configuration not stated)	1%	11	1%	19µM*	u
CC[C@]1(O)CC(O[C@@H]2CC(N(C)C)C(O)C(C)O2)c2c(cc3c(c2O)C(=O)c2c(O)cccc2C3=O)C1C(=O)OC (some centres not stated)	x	x	x	x	32µM*
CC1=Nc2ccccc2/C1=C/c1c(O)n(C)c(=O)[nH]c1=O	-5%	10	-23%	u	-14%
